ELG1 DNA repair = inhibitors of ELG1-dependent DNA repair in HEK293T cells; Potency, µM (titrated, usually from 46.1 µM), inactives show top-dose activity change, negative = inhibition, usual class: inhibitors; 2.3% of 330,000 active; HEK293T ELG1-luciferase reporter, luminescence, 16 h; DNA damage induced by 5-fluorouridine; note: potency is the fitted concentration of half-maximal effect; nearly all actives have a fitted effect of over 55% in size
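Quantitative HTS, concentration-response format. 2,000 cells/well co-treated with 5-fluorouridine and compound, 16 hr in 5% CO2 at 37 °C; ONE-Glo luminescence read after 30 min.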
HT1080 IDH1KD tx = HT-1080 IDH1 knockdown cell toxicity (counter line) | HT-1080 IDH1 knockdown viability, ATP luminescence, 48 h | Potency, µM (doses to about 46.1 µM), inactives show top-dose activity, negative = toxicity, most hits filed as cytotoxic | 2% of 360,000 active | AID 686971;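 note: potency is the fitted concentration of half-maximal effect; 0% = DMSO wells and -100% = cell-free medium wells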
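Cytotoxicity counter-line: IDH1KD HT-1080, 48 h, CellTiter-Glo. Curves classed by r2, magnitude and activity.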
DT40 TDP1 no CPT = qHTS for Inhibitors of human tyrosyl-DNA phosphodiesterase 1 (TDP1): qHTS in cells in absence of CPT | DT40 Tdp1-/- hTDP1 cells, no CPT, ATP luminescence, 48 h | Potency, µM (highest dose often 46.2 µM), without a hit: at the top dose activity change, negative = growth inhibition, hits mostly inhibitors | 15% of 420,000 active | AID 686978, 2013; note: potency is the fitted concentration of half-maximal effect; nearly all actives have a fitted effect of over 55% in size
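Chicken DT40 Tdp1-/- cells stably complemented with human TDP1 were seeded at 400 cells/well with DMSO in place of 20 nM camptothecin. After compound pinning, cells grew at least 48 hr at 37 °C; viability read by CellTiter-Glo luminescence.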
HT1080NT lethal = kills 2HG-producing HT-1080-NT fibrosarcoma cells | HT-1080-NT fibrosarcoma viability, CellTiter-Glo ATP luminescence, 48 h | 1.6% of 360,000 active | Potency, µM (highest dose often 46.1 µM), without a hit: at the highest dose activity, negative = less viability, actives largely listed as cytotoxic | AID 686970;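 note: NT is the 2HG producing partner of a matched IDH1 knockdown line; potency is the fitted concentration of half-maximal effect; 0% = DMSO-treated cells and -100% = media-only wells without cells; nearly all actives have a fitted effect of over 55% in size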
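Compounds were tested in concentration-response format on HT-1080-NT cells for 48 hours at 37 degrees C. Cell viability came from CellTiter-Glo luminescence; curves were classified by r2, response magnitude and activity.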
TDP1 cell CPT = growth inhibition of DT40 Tdp1-/-;hTDP1 cells with camptothecin (screen for TDP1 inhibitors) | chicken DT40 Tdp1-/-;hTDP1 cells + 20 nM CPT, ATP luminescence, 48 h | Potency, µM (series often up to 46.2 µM), for inactives: at the top dose activity change, negative = growth inhibition, usual class: inhibitors | 12% of 420,000 active; note: potency is the fitted concentration of half-maximal effect; nearly all actives have a fitted effect of over 55% in size
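Chicken DT40 Tdp1-/- cells stably complemented with human TDP1 were seeded at 400 cells/well in medium containing 20 nM camptothecin, exposed to pin-transferred compounds, and grown at 37 °C for at least 48 hr. Viability was read as ATP luminescence.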
IL1B secr inh = inhibitors of inflammasome signaling (IL-1 beta secretion) | AID 743279 | 4.7% of 360,000 active | activity change, % at 57.5 µM | THP-1 LPS/ATP IL-1B secretion, AlphaLISA, 16 h; stronger effect = lower value; in the data active = activity change below about -50%; inconclusive = mostly about -30% to -49%
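THP-1 cells pretreated 1 hr with compounds (up to 57.5 uM final), then stimulated with LPS (250 ng/mL final) plus ATP (1.25 mM final); secreted IL-1B measured by AlphaLISA after 16 hr, decreased signal indicating inhibition.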
The depositor's hits bear a star; ? = inconclusive; · = not tested or not shown; [ ] = remark or other dose. Compounds with a hit are over-represented: about 19% of the library has one in this group of screens. Unless noted, calls come from the whole dose curve; as a rule, active = well fitted curve in the direction sought with a large enough effect; inconclusive = small, poorly fitted or top-dose-only effect, or another doubt; inactive = no such curve, though single readings can be large; an effect the other way counts as inactive or inconclusive. Unless noted, % is set by controls: 0 for no effect and ±100 for the full control effect.

SMILES	ELG1 DNA repair	HT1080 IDH1KD tx	DT40 TDP1 no CPT	HT1080NT lethal	TDP1 cell CPT	IL1B secr inh
COc1ccc(NC(C)=O)cc1S(=O)(=O)NC(C)c1ccc(-n2ccnc2)cc1 (stereo unspecified)	2.9%	2.8%	-9.8%	7.4%	2.3%	-6.7
COc1ccc(S(=O)(=O)N(C)c2ccc(C(=O)N3CCCCC3)cc2)cc1	?	-8.8%	14.6µM*	-9.7%	?	0.0
COc1ccccc1NC(=O)/C(N=Nc1ccc(C)c(S(=O)(=O)Nc2ccccc2Cl)c1)=C(\C)O	?	3.0%	18.4µM*	1.8%	18.4µM*	7.6
CCOC(=O)C1CCCN(C2=NC(=O)/C(=C/c3ccc(N(C)C)cc3)S2)C1 (stereo unspecified)	6.9%	?	?	-10.2%	?	-83.1*
CC(C)Cc1ccc(S(=O)(=O)Nc2cccnc2)cc1	-2.5%	?	?	?	?	55.0
Cc1cc(=O)oc2cc(NC(=O)CN3C(=O)NC(C)(c4ccccc4)C3=O)ccc12 (stereo unspecified)	7.8%	1.7%	-15.3%	11.9%	9.6%	-0.3
O=C(CNC(=O)c1ccccc1Cl)N/N=C/c1ccc([N+](=O)[O-])s1	?	23.1µM*	20.6µM*	?	20.6µM*	-55.6*
COc1ccc(N2CCN(C(=O)CCNS(=O)(=O)c3ccc(C)cc3)CC2)cc1	-11.7%	-4.4%	?	0.1%	?	0.0
Cc1cc(C)nc(N/N=C/c2cc(Br)ccc2O)n1	?	?	3.66µM*	-3.8%	5.17µM*	125.8
COC(=O)c1c(-c2ccccc2)[nH]c(-c2nccc3ccccc23)c1C(=O)OC	·	-0.6%	?	-5.2%	?	-22.5
CCOC(=O)c1cc(-c2ccc(OC)cc2F)nc2c1c(C)nn2CCC#N	11.6µM*	-0.7%	?	7.5%	?	-50.0*
N=C(N)N1CCN(Cc2ccccc2)CC1	11.0%	·	·	·	·	·
O=C(Cc1ccc(Br)cc1)OCC(=O)N1CCCCCC1	4.5%	9.7%	-21.2%	10.2%	-9.9%	5.8
COc1cc(NC(=O)CCc2c(C)nn(-c3ccc4nnc(C)n4n3)c2C)cc(OC)c1OC	·	·	-17.9%	·	?	·
C[C@]1(C(=O)NCCCNc2ncc(C(F)(F)F)cc2Cl)C=C[C@@H](Cc2ccccc2)N1C(=O)c1ccccc1	-0.5%	-20.7%	25.9µM*	-18.7%	?	?
O=C(CCCCCN1C(=O)c2ccccc2C1=O)Nc1ccc(C(=O)O)cc1	0.0%	10.7%	-0.9%	10.2%	13.1%	26.4
CC(=O)Nc1ccc2nc3c(=O)n(C)c(=O)n(C)c3nc2c1C	·	·	5.5%	·	3.0%	·
C[C@@H](NS(=O)(=O)c1cc(Cl)ccc1F)[C@H](O)c1ccccc1	·	2.8%	-8.3%	1.9%	2.1%	24.3
O=C(CS(=O)Cc1ccco1)NC/C=C\COc1cc(CN2CCCCC2)ccn1 (stereo unspecified)	·	·	-19.1%	·	-16.4%	·
COc1ccccc1C(=O)N(Cc1nc(-c2ccc(Cl)cc2)no1)C(C)C	?	-22.0%	16.4µM*	-3.5%	29.1µM*	8.1
COc1ccc(NC(=O)N2CCN(c3ccc([N+](=O)[O-])cc3)CC2)cc1OC	-10.8%	-1.5%	18.4µM*	-15.1%	?	?
Cc1ccccc1CC(=O)N1CCCC1	-1.4%	0.4%	-13.5%	-3.4%	-10.0%	0.8
Clc1ccc(/C=C\c2nccc3c2[nH]c2ccccc23)cc1	0.0%	18.4µM*	?	20.6µM*	?	48.1
COc1ccccc1NC(=O)Cn1c(SCC(=O)NCc2ccccc2)nc2ccccc21	·	·	?	·	-12.3%	·
COc1ccc(C(=O)NC(=S)N2CCN(c3ccc([N+](=O)[O-])cc3)CC2)cc1	-17.6%	1.4%	?	-1.0%	?	?
SMILES	ELG1 DNA repair	HT1080 IDH1KD tx	DT40 TDP1 no CPT	HT1080NT lethal	TDP1 cell CPT	IL1B secr inh
Cc1cccc2cc(CN(Cc3ccco3)C(=O)c3ccncc3)c(=O)[nH]c12	11.2µM*	-1.4%	?	-1.9%	-16.8%	2.3
COc1ccc(COc2cc(-c3cccc(OC)c3)nc3ccc(NC(=O)c4ccc(C)cc4)cc23)cc1	?	13µM*	13µM*	13µM*	?	71.7
Cc1ccc(-n2ncc(C(=O)NCCN3CCC(Cc4ccccc4)CC3)c2C2CCN(C(=O)OC(C)(C)C)CC2)cc1	·	·	2.91µM*	·	4.61µM*	·
Cc1cc(C)c2nc(-c3ccccn3)cc(C(=O)N3CCCC3)c2c1	-1.2%	-18.1%	-20.0%	-12.6%	?	-15.1
Cc1ccn2c(CN3CCOCC3)c(-c3ccccc3)nc2c1	?	3.8%	?	1.0%	-28.7%	?
CC(C)(C)NC[C@H](O)COc1ccccc1C1CCCC1	·	·	10.1µM*	·	12.8µM*	·
Fc1ccc(CNC(=S)Nc2ccc(Cl)cc2Cl)cc1	-8.2%	0.9%	?	-2.1%	?	-100.4*
COC(=O)c1c(C)oc2ccc(NS(=O)(=O)c3cc(OC)ccc3OC)cc12	?	?	10.3µM*	?	10.3µM*	8.2
O=C(CCN1C(=O)c2cccc3cccc(c23)C1=O)Nc1ccon1	13.2%	2.4%	-4.3%	5.2%	-1.3%	5.2
CN(Cc1nc(-c2ccc(Cl)cc2)no1)C(=O)c1ccco1	-5.6%	-13.6%	?	-17.8%	-25.7%	-8.6
COc1ccc(CCCc2nnc(SCC(=O)Nc3ccc(C)cc3)o2)cc1C	·	·	1.8%	·	7.0%	·
O=C1CCSc2c1ccc1ccccc21	·	1.4%	-0.8%	0.8%	-11.9%	11.8
CCOc1ccccc1C1NC(=O)NC(C)=C1C(=O)OC1CCCC1C (stereo unspecified)	-22.7%	-8.4%	?	-0.5%	-25.6%	-2.7
Cc1cc(C)n(CCC(=O)Nc2ccc(Cl)cc2)n1	·	·	-6.6%	·	3.0%	·
O=C(NCC[C@H]1CC[C@H](NS(=O)(=O)c2ccc(F)cc2)[C@@H](CO)O1)c1ccc2c(c1)OCO2	·	-0.2%	-21.3%	1.8%	-23.1%	-3.7
CCN(CC)c1ccc(C(=O)N2CCC(c3ccncc3)CC2)cc1	·	·	3.26µM*	·	20.6µM*	·
NNC(=O)c1ccc(COc2ccc3ccccc3c2)cc1	?	-17.2%	20.6µM*	?	?	33.0
O=c1cc(NCCCO)c2ccccc2o1	7.5%	5.8%	5.9%	4.8%	1.2%	5.3
COc1cccc(-n2c(=O)n(Cc3ccccc3)c(=O)c3[nH]cnc32)c1	1.4%	-7.7%	-3.2%	-8.5%	-11.6%	-4.0

High-throughput results from PubChem BioAssay.
